Rows were chosen to be rich in hits. Some 1.2% of all compounds tested hit in one or more screens of this group.
EPAC1 agonist – qHTS for Agonist of cAMP-regulated guanine nucleotide exchange factor 3 (EPAC1): primary screen. Rap guanine nucleotide exchange factor 3 (Homo sapiens), O95398. EPAC1 agonist qHTS, biochemical assay; response scale: 100% = response to 6.5 mM cAMP. Potency, µM (top dose mostly 154 µM), for the others: at the highest dose activation, most hits filed as activators. 360,000 compounds, 0.073% hits; note: potency is the fitted concentration of half-maximal effect; nearly all actives have a fitted effect of over 60% in size
Target sequence (O95398 whole entry, looked up): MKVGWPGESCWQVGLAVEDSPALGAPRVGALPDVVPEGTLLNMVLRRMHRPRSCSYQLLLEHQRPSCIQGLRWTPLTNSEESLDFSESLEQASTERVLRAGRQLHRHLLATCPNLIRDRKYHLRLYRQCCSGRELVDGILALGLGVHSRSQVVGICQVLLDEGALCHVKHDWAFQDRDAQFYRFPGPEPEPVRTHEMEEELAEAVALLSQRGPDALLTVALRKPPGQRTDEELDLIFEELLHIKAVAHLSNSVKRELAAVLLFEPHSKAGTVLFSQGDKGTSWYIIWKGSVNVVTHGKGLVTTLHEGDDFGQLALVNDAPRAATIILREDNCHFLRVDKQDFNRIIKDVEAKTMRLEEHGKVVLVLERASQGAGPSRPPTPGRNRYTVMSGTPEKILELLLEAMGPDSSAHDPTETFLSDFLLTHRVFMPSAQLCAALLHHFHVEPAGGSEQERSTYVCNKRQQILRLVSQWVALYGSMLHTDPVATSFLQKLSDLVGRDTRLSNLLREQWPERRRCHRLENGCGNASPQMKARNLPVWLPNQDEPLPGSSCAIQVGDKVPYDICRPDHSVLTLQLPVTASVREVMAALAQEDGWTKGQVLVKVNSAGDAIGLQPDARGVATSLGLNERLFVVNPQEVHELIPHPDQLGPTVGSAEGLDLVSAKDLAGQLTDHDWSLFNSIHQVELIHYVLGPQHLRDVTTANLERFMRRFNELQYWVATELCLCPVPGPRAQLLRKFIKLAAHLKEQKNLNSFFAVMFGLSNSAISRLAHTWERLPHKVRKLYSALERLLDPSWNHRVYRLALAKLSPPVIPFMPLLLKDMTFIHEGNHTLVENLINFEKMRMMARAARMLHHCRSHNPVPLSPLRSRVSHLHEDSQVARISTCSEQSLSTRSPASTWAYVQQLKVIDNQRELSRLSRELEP
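Compounds were pinned as a concentration titration into mixtures of EPAC1 (100 nM), BODIPY-GDP-loaded Rap1B (250 nM) and GDP (50 uM). After 5 min at room temperature, fluorescence was followed for 30 min; activity was scaled to 6.5 mM cAMP.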
EPAC2 ag – qHTS for Agonist of cAMP-regulated guanine nucleotide exchange factor 4 (EPAC2): primary screen | AID 720711, 2013 | Potency, µM (doses to about 154 µM), for inactives: at the top dose activation, most hits filed as activators | 360,000 compounds, 0.079% hits | EPAC2 activation, biochemical qHTS; response scale: 100% = 6.5 mM cAMP response | Rap guanine nucleotide exchange factor 4 (Homo sapiens), Q8WZA2; note: potency is the fitted concentration of half-maximal effect; nearly all actives have a fitted effect of over 50% in size
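qHTS, titration series. 100 nM EPAC2 / 250 nM Rap1B-BODIPY-GDP / 50 uM GDP; RT; ex 480/em 540 nm, 5-min reads to 30 min. Norm. to 6.5 mM cAMP = activation.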
EPAC2 antag – qHTS for Antagonist of cAMP-regulated guanine nucleotide exchange factor 2 (EPAC2): primary screen. Rap guanine nucleotide exchange factor 4 (Homo sapiens), Q8WZA2. EPAC2 GEF exchange of Rap1B-BODIPY-GDP, fluorescence. Potency, µM (top dose mostly 114 µM), without a hit: at the highest dose activity, negative = inhibition, hits mostly inhibitors. 360,000 compounds, 0.18% hits. AID 720708, 2013; note: potency is the fitted concentration of half-maximal effect; % is set by controls: 0 for no effect and ±100 for the full control effect; nearly all actives have a fitted effect of over 45% in size
VDR inhibitor – Inhibitors of the vitamin D receptor (VDR): qHTS | VDR-SRC2-3 peptide fluorescence polarization, 2 h | AID 504847, 2011 | Potency, µM, for inactives: max response, negative = inhibition, actives largely listed as inhibitors | Vitamin D3 receptor (Homo sapiens), P11473 | 400,000 compounds, 0.93% hits; note: potency is the fitted concentration of half-maximal effect; % is set by controls: 0 for no effect and ±100 for the full control effect
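The screen uses fluorescence polarization to detect compounds that interfere with recruitment of the SRC2-3 coactivator peptide to VDR; plates are read after 2 h at room temperature.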
USP1 inh – Inhibitors of USP1/UAF1: Primary Screen | 390,000 compounds, 0.23% hits | recombinant USP1/UAF1, Ub-Rhodamine cleavage fluorescence | Potency, µM (titrated, usually from 57.1 µM), for inactives: top-dose activity change, negative = inhibition, most hits filed as inhibitors | AID 743255, 2014; note: potency is the fitted concentration of half-maximal effect; % is set by controls: 0 for no effect and ±100 for the full control effect; nearly all actives have a fitted effect of over 60% in size
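In this screen, compounds sit with the deubiquitinase complex (1nM) for 15 min at room temperature before Ub-Rho is added at 150nM final. Fluorescence rise is then followed for 6 reads every 60 seconds.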
EPAC1 antagonist – qHTS for Antagonist of cAMP-regulated guanine nucleotide exchange factor 3 (EPAC1): primary screen | Rap guanine nucleotide exchange factor 3 (Homo sapiens), O95398 | EPAC1 GEF assay, Rap1b-BODIPY-GDP exchange fluorescence | Potency, µM (doses to about 115 µM), without a hit: top-dose activity change, negative = inhibition, hits mostly inhibitors | 360,000 compounds, 0.14% hits | AID 720709, 2013;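 note: potency is the fitted concentration of half-maximal effect; plate controls were vehicle for no effect and positive control for full effect; nearly all actives have a fitted effect of over 50% in size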
USP1 UbRho – Inhibitors of USP1/UAF1: Hit Validation in Primary Assay; Ub-Rhodamine cleavage, fluorescence kinetic read; shares compounds with VDR inhibitor; Potency, µM (titrated, usually from 114 µM), inactives show at the top dose activity change, negative = inhibition, hits mostly inhibitors; AID 540327, 2011; 50 compounds, 50% hits
VDR inh confirm – qHTS for Inhibitors of the vitamin D receptor (VDR): Hit Validation in Primary Screen | shares compounds with VDR inhibitor | VDR-coactivator inhibition assay, qHTS confirmation | Potency, µM, actives largely listed as inhibitors | 840 compounds, 89% hits; note: potency is the fitted concentration of half-maximal effect
VDR FP – qHTS for Inhibitors of the vitamin D receptor (VDR): Hit Validation using a Fluorescein Assay | shares compounds with VDR inhibitor | VDR-coactivator binding, fluorescein fluorescence polarization | Potency, µM (titrated, usually from 57.1 µM), without a hit: at the top dose activity change, negative = inhibition, actives largely listed as inhibitors | 840 compounds, 48% hits; note: potency is the fitted concentration of half-maximal effect
VDR bla reporter – qHTS for Inhibitors of the vitamin D receptor (VDR): Hit Validation using a Beta-Lactamase Assay; shares compounds with VDR inhibitor; VDR beta-lactamase reporter cells, FRET ratio; cells co-treated with VDR agonist LG190178; Potency, µM (titrated, usually from 46.1 µM), without a hit: at the highest dose activity change, negative = inhibition, hits mostly inhibitors; 840 compounds, 23% hits; AID 602202, 2012; note: potency is the fitted concentration of half-maximal effect; % is set by controls: 0 for no effect and ±100 for the full control effect
VDR cytotox – qHTS for Inhibitors of the vitamin D receptor (VDR): Hit Validation using a Cytotoxicity Assay; 840 compounds, 18% hits; Potency, µM (doses to about 48.3 µM), inactives show at the top dose activity change, negative = cytotoxicity, actives largely listed as cytotoxic; shares compounds with VDR inhibitor; cytotoxicity counter-screen, cell viability, qHTS;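 note: potency is the fitted concentration of half-maximal effect; plate controls were DMSO for no effect and high-concentration cycloheximide for full effect; nearly all actives have a fitted effect of over 75% in size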
Active calls of the source: *; ? = inconclusive; · = no result shown; ! = a repeat was not active; [ ] = dose if it differs, or a comment. Calls come from the whole dose curve; as a rule, active = well fitted curve in the direction sought with a large enough effect; inconclusive = small, poorly fitted or top-dose-only effect, or another doubt; inactive = no such curve, though single readings can be large; an effect the other way counts as inactive or inconclusive.

SMILES | EPAC1 agonist | EPAC2 ag | EPAC2 antag | VDR inhibitor | USP1 inh | EPAC1 antagonist | VDR inh confirm | VDR FP | VDR bla reporter | VDR cytotox | others
CCS(=O)(=O)c1ncc(Cl)c(C(=O)Nc2ccc(S(=O)(=O)N3CCCC(C)C3)cc2)n1 (stereo unspecified) | -14.4% | -4.1% | 3.2% | ? | -16.1% | ? | 5.01* | 2.82µM* | 10.3µM* | 9.47µM*
N#CCCn1cc(CNCc2cccnc2)c(-c2ccccc2)n1 | · | · | · | -10.5% | · | · | · | · | · | ·
COc1ccc2c(c1OC)C(Cc1ccccc1)N1CCc3cc4c(cc3C1=C2)OCO4 (stereo unspecified) | · | · | · | 31.6µM* | · | · | · | · | · | · | USP1 UbRho=41.8µM*
O=C(O)C1NCCN(C(=O)c2ccc3c(ccc4ccccc43)c2)C1C(=O)O (stereo unspecified) | · | · | · | -0.5% | · | · | · | · | · | ·
C=CCSc1nc2sc3c(c2c(=O)n1CC)CCc1ccccc1-3 | 9.0% | 9.4% | 1.3% | 25.1µM* | -20.0% | -10.6% | 2.67* | ? | 31.6% | -2.9%
C=CCOC(=O)N[C@H](/C(C(=O)OC)=C(\C)NCc1ccccc1)c1cccc(F)c1 | · | · | · | -13.4% | · | · | · | · | · | ·
Cc1ccc(-c2ccc(/C=C3\C(=O)ON=C3c3ccccc3)o2)c([N+](=O)[O-])c1 | 4.6% | -0.2% | ? | 28.2µM* | ? | -28.7% | 3.77* | ? | 18.4µM* | 13µM*
CCCOC(=O)NCCCN(C)C | · | · | · | -1.8% | · | · | · | · | · | ·
N#Cc1ccc(/C=C/C(=O)c2cccnc2)cc1 | 8.7% | 7.6% | 2.9% | 11.2µM* | -14.0% | -9.4% | 8.44* | ? | ? | ?
CCC1CCCCN1S(=O)(=O)c1ccc(NC(=O)c2nc(S(C)(=O)=O)ncc2Cl)cc1 (stereo unspecified) | -4.7% | 11.0% | 3.1% | 20µM* | -21.1% | -15.4% | 5.97* | 3.16µM* | 11.6µM* | 9.2µM*
CC(C)(C)c1ccc(S(=O)(=O)/N=C2\C=C(NS(=O)(=O)c3ccccc3)C(=O)c3ccccc32)cc1 | -13.2% | -6.3% | ? | ? | ? | ? | · | · | · | ·
Cc1nc2c(=O)[nH]c(=S)n(C)c2nc1C | 11.7% | 15.8% | 8.0% | 50.1µM* | -2.0% | -11.6% | 15* | ? | -5.9% | ?
CC(=O)Nc1ccc(C2=NNC(=Nc3cccc(S(=O)(=O)N(C)C)c3)SC2)cc1 | -13.0% | -16.6% | -2.4%[57.1 µM] | ? | 10µM* | -12.8% | 12.6* | 12.6µM* | ? | ?
CSCC[C@H](NC(=O)[C@H](CC(C)C)NC(=O)[C@@H]1CCCN1C(=O)[C@H](Cc1ccccc1)NC(=O)[C@H](Cc1ccccc1)NC(=O)[C@@H]1CCC(=O)N1)C(N)=O | · | · | · | 5.1% | · | · | · | · | · | ·
O=C(NCCn1cc(SCc2ccccc2Cl)c2ccccc21)c1cccs1 | · | · | · | 23.3% | -20.4% | · | · | · | · | ·
O=S(=O)(c1ccc(Br)cc1)N1CCN(c2nc(-c3ccccc3)nc3ccccc23)CC1 | · | · | · | -5.5% | · | · | · | · | · | ·
CS(=O)(=O)c1ncc(Cl)c(C(=O)N(Cc2ccc(Cl)cc2)Cc2ccco2)n1 | · | · | · | 25.1µM* | -21.6% | · | 2.82* | 3.55µM* | 16.4µM* | 18.9µM*
O=S(=O)(c1ccc(N=C2NN=C(c3cc(F)ccc3F)CS2)cc1)N1CCOCC1 | 2.8% | 3.8% | 1.6% | 1.58µM* | ? | -5.7% | 2.51* | ? | -23.9% | ?
CC(C)c1ccc(/C=C/c2[nH]c(=O)[nH]c(=O)c2[N+](=O)[O-])cc1 | 15.0% | 3.8% | -9.6% | 22.4µM* | -19.5% | ? | 3.77* | ? | ? | 29.3%
O=C(NCc1ccc(OC(F)(F)F)cc1)c1cccc2c1C(=O)c1ccc(N3CCC(Cc4ccccc4)CC3)cc1S2(=O)=O | 17.0% | -12.4% | 32.1% | -22.0% | 389.6% | -2.9% | · | · | · | ·
CC(C)Oc1ccc(C(=O)NC2=NCCS2)cc1 | 2.6% | 5.5% | 7.9% | 79.4µM* | -17.4% | -15.7% | 23.8* | ? | 15.0% | 25.3%
Cc1cc(C(Br)(Br)Br)nc2ccccc12 | · | · | · | · | · | · | 14.1* | 14.1µM* | 13µM* | 16.8µM*
Nc1nc(Cl)nc2c1ncn2[C@@H]1O[C@H](COP(=O)(O)OP(=O)(O)OP(=O)(O)O)[C@@H](O)[C@H]1O | · | · | · | 2.3% | · | · | · | · | · | ·
Nc1ccc(-c2nc3ccc(-c4nc5ccc(N)cc5[nH]4)cc3[nH]2)cc1 | · | · | · | 1.9% | · | · | · | · | · | · | USP1 UbRho=?
CCc1ccccc1NC(=O)C(=O)NCCCN1CCOCC1 | · | · | · | -6.8% | -21.8% | · | · | · | · | ·
CC1=C(C)CS(=O)N(S(=O)(=O)c2ccccc2)C1 (stereo unspecified) | 16.6% | 3.0% | -5.9% | 3.16µM* | -17.4% | -1.1% | 3.77* | ? | 7.6% | 0.5%
COc1ccc2[nH]cc(CCNc3nc(-c4ccc(N(C)C)cc4)nc4ccccc34)c2c1 | · | · | · | -14.1% | · | · | · | · | · | ·

Screening results from PubChem BioAssay.
